# SARS PLP yeast = SARS-CoV PLP inhibition in yeast; S. cerevisiae expressing SARS-CoV PLpro, growth rescue; Potency, µM (top dose mostly 32.9 µM), for the others: at the top dose activity, positive = growth rescue, hits mostly activators; 330,000 compounds, 0.19% hits; AID 485353; calls by dose curve; also: potency is read from the fitted curve at half-maximal effect; 0% is about no effect; nearly all actives have a fitted effect of over 55% in size
# Pf growth 96h = P. falciparum growth inhibition at 96 hours; P. falciparum luciferase reporter growth, 96 h; Potency, µM (highest dose often 28.7 µM), without a hit: top-dose activity change, negative = inhibition, most hits filed as inhibitors; 320,000 compounds, 6.9% hits; also: potency is read from the fitted curve at half-maximal effect; % is scaled to controls: 0 for no effect and ±100 for the full control effect
#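 Two parasite generations (96 h, 37 C, 5% CO2) of compound exposure in infected erythrocytes (0.05% parasitemia, 2% hematocrit). Luciferase-reporter P. falciparum; decreased luminescence indicates inhibited growth, aimed at apicoplast-acting delayed death.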
# HCMV inh = blocks human cytomegalovirus replication; 410,000 compounds, 4.5% hits; HFF cells, HCMV-luciferase reporter, 72 h; stronger effect = lower value; activity change, negative = inhibition, % at 57.5 µM; in the data active = activity change below about -60%; inconclusive = no clear call, values can overlap the other calls; inactive = above about -39%; also: % is scaled to controls: 0 for no effect and ±100 for the full control effect
#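 HFF cells seeded 16 h at 37C, treated with compounds, infected with luciferase-reporter HCMV at MOI 1 PFU/cell; luciferase read at 72 h post infection, normalized to buffer-only and Salinomycin controls.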
# Pf growth 48h = P. falciparum growth inhibition at 48 hours (one generation). P. falciparum luciferase growth in erythrocytes, 48 h. 310,000 compounds, 5.9% hits. Potency, µM (highest dose often 28.7 µM), for inactives: at the highest dose activity change, negative = inhibition, usual class: inhibitors; also: potency is read from the fitted curve at half-maximal effect; % is scaled to controls: 0 for no effect and ±100 for the full control effect
#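 Firefly luciferase activity from engineered P. falciparum reports growth; inhibitors lower the luminescent signal. Cultures contained 2% hematocrit erythrocytes at 0.1% final parasitemia.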
# HCV inhibitor = blocks hepatitis C virus; Huh7.5.1 HCVcc-Cre infection, luciferase reporter, 44 h; Potency, µM (top dose mostly 41.8 µM), without a hit: at the top dose activity change, negative = inhibition, usual class: inhibitors; 340,000 compounds, 3.4% hits; also: potency is read from the fitted curve at half-maximal effect; % is scaled to controls: 0 for no effect and ±100 for the full control effect
#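 Infectious HCVcc-Cre (~0.5 moi) was added to cells just after compound, with cells seeded 4 h earlier at 1,000 per well. Luciferase activity after 44 h culture reported infection; substrate was incubated 15 min at room temperature before reading.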
# Sm TGR block = S. mansoni TGR enzyme inhibition; Q962Y6; purified TGR, DTNB reduction, TNB absorbance 405 nm; Potency, µM (titrated, usually from 114 µM), for inactives: at the top dose activity change, negative = inhibition, most hits filed as inhibitors; 360,000 compounds, 3% hits; AID 485364; also: potency is read from the fitted curve at half-maximal effect; % is scaled to controls: 0 for no effect and ±100 for the full control effect; nearly all actives have a fitted effect of over 60% in size
#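 TGR 20 nM + NADPH 100 uM (dispensed conc.), cpd preinc 15 min RT; start with NADPH (500 uM addition) then DTNB (15 mM addition). Kinetic TNB absorbance, 405 nm filter. Four-parameter Hill fit across titration.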
# Numbers without * were called inactive; ? = inconclusive; · = not tested or not shown; + = active, no number; [ ] = another dose, or the depositor's remark. Rows were chosen to be rich in hits. Some 15% of all compounds tested hit in one or more screens of this group. Unless noted, calls follow the shape of the dose curve; as a rule, active = well fitted curve in the direction sought with a large enough effect; inconclusive = small, poorly fitted or top-dose-only effect, or another doubt; inactive = no such curve, though single readings can be large; an effect the other way counts as inactive or inconclusive.
SMILES,SARS PLP yeast,Pf growth 96h,HCMV inh,Pf growth 48h,HCV inhibitor,Sm TGR block
COCCNC(=O)c1c(NC(=O)c2ccc(Br)o2)n(Cc2ccccc2)c2nc3ccccc3nc12,-8.8%,?,4.7,13.1µM*,?,?
CCc1nc2c(OCc3ccccc3)cccn2c1N(C)C(=O)c1ccc2c(c1)OCO2,·,·,-2.9,·,·,·
COC(=O)CCCn1cc(CN2CC(N3CCCC3)CS2(=O)=O)nn1 (stereo unspecified),·,·,12.4,·,·,·
O=C(CN(Cc1ccc(Cl)cc1)S(=O)(=O)c1ccccc1)NCC1CCCO1 (stereo unspecified),-2.2%,33.3%,?,?,-14.8%,0.9%
Cc1ccc(C(C)C)c(OCC(=O)Nc2ccc(N3CCOCC3)cc2N2CCOCC2)c1,-6.8%,?,-24.1,?,31.6µM*,-4.8%
CC(C)CNC(=O)Nc1cc(C(=O)NCc2ccc(C(C)C)cc2)ccc1N1CCCC1,·,·,19.0,·,·,1.1%
CCc1cccc(CC)c1-n1c(SCC(=O)c2c(N)n(C)c(=O)n(C)c2=O)nnc1-c1cccnc1,-26.4%,44.0%,-7.3,3.1%,7.7%,-6.8%
COc1ccc(-c2csc3ncnc(N4CCN(S(=O)(=O)c5ccc(Cl)s5)CC4)c23)cc1,-0.2%,?,-66.1*,?,10µM*,-5.5%
Cc1cc2cc(CNC(=S)NC3CCCCC3)ccc2[nH]1,17.2%,-4.6%,-63.4*,-0.7%,10µM*,14.5%
CCO[C@@H]1OC(C(=O)N2CCN(Cc3ccccc3)CC2)=C[C@H](c2coc3ccccc3c2=O)[C@H]1CCCO,0.4%,5.22µM*,5.3,?,?,-12.0%
COCCn1c(SCC(=O)Nc2ccc(F)cc2)nc2c(oc3ccccc32)c1=O,0.4%,17.2%,-21.5,8.1%,-20.3%,-2.6%
CNC(=O)c1ccc(=O)n(Cc2cccc(C(F)(F)F)c2)c1,2.1%,2.3%,-14.3,2.94µM*,3.7%,13.3%
Cc1ccc(C)c(C(C)NC(=O)c2ccc(Br)o2)c1 (stereo unspecified),-0.2%,?,-15.3,-20.8%,-9.2%,35.5µM*
CC(NC(=O)CCNS(=O)(=O)c1cccc2nsnc12)c1ccccc1 (stereo unspecified),1.9%,2.94µM*,-23.7,6.5%,5.9%,-3.6%
Cc1ccc(CSCc2ccc(C(=O)NC3CCCC3)o2)cc1,-3.7%,-5.3%,-33.8,?,?,?
CN1CCN(CC(C)(C)NS(=O)(=O)c2ccccc2)CC1,-0.7%,·,-61.3*,·,2.3%,·
Cc1cc(N2C(=O)C3C4C=CC(C4)C3C2=O)ccc1Br (stereo unspecified),-5.5%,11.7µM*,-5.2,-6.6%,-6.4%,-9.6%
C/C(CC(=O)Nc1ccccn1)=N\NC(=O)c1ccc2ccccc2c1,2.9%,1.85µM*,-3.6,24.1%,2.4%,2.8%
O=C(CN1CCOCC1)Nc1ccccc1Sc1ccccc1,0.6%,-16.1%,-13.6,-15.0%,-11.5%,5.4%
CCO[C@H]1OC(C(=O)N2CCN(Cc3ccccc3)CC2)=C[C@@H](c2coc3ccccc3c2=O)[C@@H]1CCCO,0.4%,?,-15.3,?,-21.1%,-22.5%
O=C(Cc1cccc(NC(=O)C2CCCN(C(=O)C3CCCCC3)C2)c1)Nc1cccc(C(=O)N2CCCCC2)c1 (stereo unspecified),·,·,-8.7,·,-19.6%[8.37 µM],·
CSc1cccc(NC(=O)C2CCCN(S(=O)(=O)c3ccc(F)cc3)C2)c1 (stereo unspecified),-13.2%,-94.8%,10.9,?,?,-1.2%
O=C(Cn1cnc2ccccc21)N/N=C/C(Br)=C/c1ccccc1,4.6%,?,-66.3*,-4.3%,-25.4%,-8.4%
CCc1ccccc1NC(=O)C1CCCN(c2nnc(-n3c(C)ccc3C)s2)C1 (stereo unspecified),·,·,-9.3,·,·,-30.5%
CC(C)CC1Nc2ncnc(N3CCN(c4ccccc4)CC3)c2N(Cc2ccccc2)C1=O (stereo unspecified),5.0%,11.7µM*,-37.6,10.4µM*,?,?
SMILES,SARS PLP yeast,Pf growth 96h,HCMV inh,Pf growth 48h,HCV inhibitor,Sm TGR block
O=C1CCC2CN3CCc4c([nH]c5ccccc45)C3CC2C1 (stereo unspecified),·,·,33.7,·,·,·
Cc1ccc(CNc2ccc3c(c2)OCO3)c(C)c1,·,·,·,?,·,39.8µM*
Cc1ccccc1-c1cnc(C(O)c2c(C)ccc3ccccc23)[nH]1 (stereo unspecified),·,·,9.5,·,·,·
CCCCn1nc(C(=O)NCC(c2cccs2)N2CCOCC2)c2ccccc2c1=O (stereo unspecified),-2.3%,?,?,9.28µM*,?,-0.5%
Nc1c(Cl)ncnc1NCc1cccnc1,-0.4%,0.0%,-11.9,11.7%,-5.3%,-5.7%
CC(=O)Nc1nc(C)c(-c2csc(Nc3cccc(C(C)=O)c3)n2)s1,-3.6%,6.9%,-32.4,·,10µM*,-11.7%
CC(=O)N[C@@H]1C(O)OC(CO)C(O)C1O (stereo partly specified),·,-21.0%,·,-7.4%,·,·
O=C(COC(=O)/C=C/c1ccc2c(c1)OCO2)Nc1ccccc1,0.2%,14.2%,-6.4,25.0%,-20.7%,-0.8%
O=C(CN1C(=O)NC2(CCCCC2)C1=O)Nc1ccc(F)cc1,0.6%,61.0%,3.8,21.5%,13.8%,-3.7%
Cn1cc(CN2CC3C[C@@H]4CC2C[C@H](C3)C4)c(-c2ccc3c(c2)OCCO3)n1,1.0%,11.7µM*,33.2,-19.5%,0.7%,-18.6%
O=C(Nc1ccc(N2CCCCC2)c(Cl)c1)c1ncn[nH]1,-26.5%,-5.3%[5.75 µM],-36.4,0.465µM*,-21.1%,8.5%
COc1cccc(-c2cc(C(=O)NCC3CCCO3)c3cc(Br)cc(C)c3n2)c1 (stereo unspecified),-0.6%,?,-60.3*,?,?,-5.6%
O=C(NC(=S)Nc1cccc(NC(=S)NC(=O)c2ccco2)n1)c1ccco1,-0.3%,1.31µM*,-115.6*,-10.2%,?,·
CC(C)C(C(=O)Nc1ccncc1)c1ccc(Cl)cc1 (stereo unspecified),·,1.47µM*,5.8,3.29µM*,?,-26.0%
CNCCOCC(O)CSc1ccccc1 (stereo unspecified),2.2%,·,7.7,13.1%,5.5%,-3.4%
COc1ccccc1N1CCN(C2CCCN(C(=O)c3cscn3)C2)CC1 (stereo unspecified),-1.5%,?,-30.7,18.9%,7.5%,0.9%
Cc1cc(C)c(NC(=O)CCn2c(=O)c3cccn3c3ccccc32)c(C)c1,·,·,-16.0,·,·,-6.2%
COc1cccc(NC(=O)Cn2c(=O)c3c(ncn3Cc3ccccc3)n(Cc3ccccc3)c2=O)c1,14.1%,0.828µM*,0.8,·,7.5%,-8.2%
CCN(CCCNC(=O)CN(C)S(=O)(=O)c1cccc2nsnc12)c1ccccc1,-0.7%,11.7µM*,-12.9,?,?,0.0%
COc1cccc2cc(C(=O)C3=C(O)C(=O)N(Cc4ccco4)C3c3cccnc3)oc12 (stereo unspecified),1.9%,0.4%,·,-2.2%,-3.7%,25.1µM*
CC(C)=CC(=O)OCc1csc(CC(=O)Nc2ccccc2C)n1,-9.1%,-27.2%,-15.8,-14.4%,-5.8%,2.1%
